Measured values published in article PMC13494018.

B1: design_391_ca6baf5d-2451-47ba-bffc-fc886679966a_219_dldesign_0_cycle1_af2pred (protein)
chain: AEAERRREEVIREAREAAERLREAGREASPELRALAEATAQTVLLLVEGGEANSPELGLRVAERALELARRTLEEVRAG
B2: design_391_ca6baf5d-2451-47ba-bffc-fc886679966a_294_dldesign_0_cycle1_af2pred (protein)
chain: AAEEAAEKAVEEAEKALEKAKAHLAKYPDSLAAKAAVALAKTMLAAAKEVAEEGNLEELERTLESVRKATEEMDKLLAADEAAAA
B3: design_391_ca6baf5d-2451-47ba-bffc-fc886679966a_707_dldesign_0_cycle1_af2pred (protein)
chain: AEEEERERRAEEVRRWAEERAAQARALAAQDPQAGLALALEAMEELRELRERDPAVAEAAREGEQLMAEIAAQAAKAATA
B4: design_391_ca6baf5d-2451-47ba-bffc-fc886679966a_866_dldesign_0_cycle1_af2pred (protein)
chain: SMEEEKKKEAEKKAQSYLKSVEVWATATISAIAQGVVGAQMLANLKKKSEEAIKKLKELGTEEGKKAAEKVKAYLAKAEAAA
B5: design_391_ca6baf5d-2451-47ba-bffc-fc886679966a_888_dldesign_0_cycle1_af2pred (protein)
chain: AAAAAAAAAAAAAAAAALARAEELAAAASPEVRALIEAHGIAGRIMFMYTLGARAAAADPARGAELLADARALLAAAQAASRAA
B6: design_391_ca6baf5d-2451-47ba-bffc-fc886679966a_926_dldesign_0_cycle1_af2pred (protein)
chain: AEAAAQKALATAMAKALKKRGEELLKEAKTASAEEAKKLLDNFVKLGEVLAAGAPPEVGAEVKAATEKYSAEMQAVIDAKAA
B7: design_391_ca6baf5d-2451-47ba-bffc-fc886679966a_968_dldesign_0_cycle1_af2pred (protein)
chain: AAAQQQLRDQARKLLEQAAKRAKEAGNEEAAKEAKEAAKLLKEGGSLGEAAVEASRAHAAAVRFGDEETAALAQAALKLLSQAA
B8: design_391_ca6baf5d-2451-47ba-bffc-fc886679966a_1034_dldesign_0_cycle1_af2pred (protein)
chain: ADAAAQALSQAFELAAQALTKTGSDEANAALQAVTRAMADPAKLPEAIAAAKKAAAAYPEVKALMDQAIKELEKAAELAKAA
B9: design_391_ca6baf5d-2451-47ba-bffc-fc886679966a_1141_dldesign_0_cycle1_af2pred (protein)
chain: APAAATARAVGKRAQAAAKKLAKAGTKEVAKEAKKLAEKAKELEKEAIANAADTAVSGAKILEILKLLDEANKLLKKY
B10: design_391_ca6baf5d-2451-47ba-bffc-fc886679966a_1188_dldesign_0_cycle1_af2pred (protein)
chain: AAAEEIAARNGEALARQAAAASPEDAAAIAENALQMARASPLFAPAARKAVEAAAETIAKEDPERGEALLREGLAAVEAIEA
B11: design_391_ca6baf5d-2451-47ba-bffc-fc886679966a_1193_dldesign_0_cycle1_af2pred (protein)
chain: AAARQAALLAQAEALRAQAVALADGTAEEQQALLQQIVDLAQAHPDMSPETWAALNAALAAASSAYIRAARA
B12: design_391_ca6baf5d-2451-47ba-bffc-fc886679966a_1195_dldesign_0_cycle1_af2pred (protein)
chain: SLYDEALKYAMQAANLGYEADPELAKKLRQAAIALAQGKIDEAIALLKEAKELAKKYPEKEPEIKELIDKAIELANKIK
B13: design_391_ca6baf5d-2451-47ba-bffc-fc886679966a_1257_dldesign_0_cycle1_af2pred (protein)
chain: SAAAAAAARAAKAAADAEQLKALGDAAIAQLAADPSMAPQARAVAAMARAAAEGYAADPATAAAAEAARATAERVAAAAAAAA
B14: design_391_ca6baf5d-2451-47ba-bffc-fc886679966a_1281_dldesign_0_cycle1_af2pred (protein)
chain: AAQEVQERAREVAARAEALAAAAAADPAAARLARSAAHFARLAAELAPTDLPLAQQALEVAESLLAEAEALLAARRA
B15: design_391_ca6baf5d-2451-47ba-bffc-fc886679966a_1313_dldesign_0_cycle1_af2pred (protein)
chain: MEEARRRAEELLRRVRELAARAAKAAAAGDVAEAQRLLAEALEALAELSRLGREVGPEGRELVREGNRAVAAAARAALAAARAA
B16: design_391_ca6baf5d-2451-47ba-bffc-fc886679966a_1360_dldesign_0_cycle1_af2pred (protein)
chain: DYTERAKAALKSAIENMAKAAIEAAKEDAEKGKEKLKQLKELSEQMIAIAASLDPALAKEIKAYAEEQIKKVEEAIKKAK
B17: design_391_ca6baf5d-2451-47ba-bffc-fc886679966a_1483_dldesign_0_cycle1_af2pred (protein)
chain: SEAAAKEKKAIEAIKKAAADAEAMLQSLIAAGMPAANARAVVTTMTTAARTAAKEAGTEAAKKAAKEAIAKIEAAGKAAEAQLAAQAA
B18: design_391_ca6baf5d-2451-47ba-bffc-fc886679966a_1527_dldesign_0_cycle1_af2pred (protein)
chain: AEERAEEVRRRAEELRARALALIAEDPGAGMAYAVEAARELSEYGRAHPEVAEAAGEAANDVLSAASRAAMAVYAA
B19: design_391_ca6baf5d-2451-47ba-bffc-fc886679966a_1601_dldesign_0_cycle1_af2pred (protein)
chain: STLQELVDAAKEALAAAGELYRLDPERGEALRKQVWALLIAGLRDPATAAADKAKIEALKAEAEALVAELK

Molecular target: CD276, Q5ZPR3
Sequence (Q5ZPR3 whole entry): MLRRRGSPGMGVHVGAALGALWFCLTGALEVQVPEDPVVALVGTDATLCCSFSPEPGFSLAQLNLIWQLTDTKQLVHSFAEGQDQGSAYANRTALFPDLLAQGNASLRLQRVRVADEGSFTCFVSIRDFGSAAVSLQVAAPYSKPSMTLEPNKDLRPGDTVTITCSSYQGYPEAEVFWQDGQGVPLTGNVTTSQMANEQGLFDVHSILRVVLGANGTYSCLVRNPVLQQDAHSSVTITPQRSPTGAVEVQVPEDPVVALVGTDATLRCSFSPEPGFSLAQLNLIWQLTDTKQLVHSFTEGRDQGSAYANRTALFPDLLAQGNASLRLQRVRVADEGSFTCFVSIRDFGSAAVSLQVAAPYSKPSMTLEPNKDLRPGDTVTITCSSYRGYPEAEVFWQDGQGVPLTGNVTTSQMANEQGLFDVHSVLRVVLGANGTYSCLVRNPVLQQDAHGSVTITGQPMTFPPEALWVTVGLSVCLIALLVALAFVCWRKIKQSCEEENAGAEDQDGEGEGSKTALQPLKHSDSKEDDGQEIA

Row | Binder | binding in a display sort
1 | B1 | not found (inactive)
2 | B2 | not found (inactive)
3 | B3 | not found (inactive)
4 | B4 | not found (inactive)
5 | B5 | not found (inactive)
6 | B6 | not found (inactive)
7 | B7 | not found (inactive)
8 | B8 | not found (inactive)
9 | B9 | not found (inactive)
10 | B10 | not found (inactive)
11 | B11 | not found (inactive)
12 | B12 | not found (inactive)
13 | B13 | not found (inactive)
14 | B14 | not found (inactive)
15 | B15 | not found (inactive)
16 | B16 | not found (inactive)
17 | B17 | not found (inactive)
18 | B18 | not found (inactive)
19 | B19 | not found (inactive)
